From the supplement of paper PMC4206461

Tested on: Pseudomonas aeruginosa PA14 dppA1-A5 penta mutant + pBBR5.DppA1 (PA14_58350)
Assay: respiration area under curve with compound as sole nitrogen source, 24 h (OmniLog AUC (arbitrary units)); higher = more respiration / better utilisation as nitrogen source, active = 2000 or more
Conditions: plate: PM8
Description: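 Biolog Phenotype MicroArray plates PM6-PM8: each di/tripeptide is the sole nitrogen source. Tetrazolium reduction was read in the OmniLog for 24 h at 37°C and summarised as area under the respiration curve (arbitrary units). Values below 2000 count as no respiration. Strain is the SBP penta mutant complemented with DppA1 on a plasmid under its native promoter. Lys/His/Cys peptides are excluded.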

| SMILES | respiration area under curve |
| --- | --- |
| N[C@@H](Cc1ccc(O)cc1)C(=O)NCC(=O)NCC(=O)O | 9440 (active) |
